This passage reports Potency and outcome results from PubChem BioAssay (NCATS).

The target in assay [1] is ATP-dependent DNA helicase Q1 (Homo sapiens) (UniProt P46063). Nature of the assay: qHTS Validation Assay for Inhibitors of RecQ-Like Dna Helicase 1 (RECQ1) (AID 2353). Put shortly:
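50 nM RECQ1T1 preincubated 15 min with compound in Tris pH 8.0 buffer with MgCl2, DTT, Tween-20 and 2.5 ug/ml poly(dI-dC); started with 200 nM TAMRA/BHQ-2 forked duplex and 2 mM ATP. Unwinding read as fluorescence (525/598 nm), two reads 2 h apart.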

Assay [2] is described as follows: Cytometric Cell-Based qHTS for Inhibitors of the mTORC1 Signaling Pathway in MEF (Tsc2-/-, p53-/-) Cells (AID 2660).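 Further: Tsc2 and p53 null MEFs carrying empty vector with compound for 24 h; percent of cells above a phospho-rpS6 to PI ratio cutoff in each well; series mostly up to about 38 µM.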 Put shortly: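 Immunofluorescence qHTS of rpS6 Ser235/236 phosphorylation: MEFs (Tsc2-/-, p53-/-) treated 24 h, 37 C, in DMEM + 10% FBS. Alexa-488 signal normalized to PI count, referenced to rapamycin (7.5 nM) and DMSO; PI cell number recorded for viability.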

Assay [3] is described as follows: High Content Imaging Cell-Based qHTS for Inhibitors of the mTORC1 Signaling Pathway in MEF (Tsc2-/-, p53-/-) Cells (AID 2666).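 Further: percent of cells scored positive for phospho-rpS6 Ser235/236 immunostaining by imaging.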 Put shortly: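 Cells were plated, dosed with compound after 24 hrs, and incubated another 24 hrs at 37 degree Celsius. Fixed cells were immunostained for phospho-rpS6 Ser235/236 and counterstained, and the normalized signal was scored as % active cells against rapamycin and DMSO controls.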

The nature of assay [4]: Cytometry Cell-Based qHTS for Inhibitors of the mTORC1 Signaling Pathway in MEF cells (AID 2668).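 Further: Tsc2-/- p53-/- mouse embryonic fibroblasts stably re-expressing wild-type Tsc2; percent cells positive for phospho-rpS6 Ser235/236 relative to propidium iodide stain; series mostly up to about 38 µM.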 Put shortly: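 In MEFs grown in DMEM + 10% FBS, a 24 hrs compound exposure preceded imaging of phospho-rpS6 Ser235/236 by laser-scanning cytometry.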
Assay [5] can be described thus: Validation screen for small molecules that induce DNA re-replication in MCF 10A normal breast cells (AID 463097). Further: nearly all actives have a fitted effect of over 60% in size. Further: potency means the concentration at half of the fitted maximal effect. In outline:
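Following 48 hr compound incubation (37 C, 5% CO2), MCF 10A cells receive Hoechst for 40 min at 37 C. Nuclei are then scanned (excitation 405 nm, emission 500-530 nm) for total fluorescence intensity.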

Assay [6] has as its target DNA polymerase III PolC-type (Bacillus subtilis (strain 168)) (UniProt P13267). Nature of the assay: qHTS Validation Assay for the Inhibitors of DNA Replication in Gram-Positive Bacteria (AID 485295).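 Further: reconstituted holoenzyme with PolC plus beta clamp SSB and primase; PicoGreen fluorescence of double-stranded DNA made on primed circular M13 template; series mostly up to about 57 µM.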 Put shortly:
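Inhibition of DNA synthesis by the reconstituted PolC holoenzyme, monitored through PicoGreen staining of dsDNA formed from ssM13Gori, dNTPs and NTPs, with compound preincubation and room-temperature reaction.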

Assay [7] addresses Beta-2 adrenergic receptor (Homo sapiens) (UniProt P07550). Nature of the assay: qHTS validation assay of beta-arrestin-biased ligands of beta2-adrenergic receptor (AID 485366). Put shortly: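 Arrestin-recruitment (Tango) reporter: ligand-bound beta2-AR recruits beta-arrestin, releasing tTA, which upregulates luciferase. Titrations of up to 46 microM incubated 18 hr at 37 degrees C before luminescent readout.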

The target of assay [8] is ATP-dependent 6-phosphofructokinase (Trypanosoma brucei brucei) (UniProt O15648). Nature of the assay: qHTS Validation Assay to Find Inhibitors of T. brucei phosphofructokinase (AID 485368). Put shortly:
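Steps: substrate mix (0.5 mM F6P, 0.1 mM ATP, MgCl2, TEA pH 8.0); compound; 1.25 nM T. brucei PFK; 45 min RT; ATP depletion 10 min; ADP-to-ATP detection 10 min; luminescence read; curve fitting and classification.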

The nature of assay [9]: Quantitative high throughput screen for delayed death inhibitors of the malarial parasite plastid, 96 hour incubation (AID 488745). Further: nearly all actives have a fitted effect of over 70% in size. Further: potency means the concentration at half of the fitted maximal effect. Put shortly: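 Infected erythrocytes were added to compound in Albumax-supplemented RPMI 1640 at 0.1% parasitemia and 2% hematocrit (final), incubated 96 h at 37 C under 5% CO2, then luciferase reagent was added and luminescence measured.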
The nature of assay [10]: Quantitative high throughput screen for delayed death inhibitors of the malarial parasite plastid, 48 hour incubation (AID 488752). Further: nearly all actives have a fitted effect of over 65% in size. Further: potency means the concentration at half of the fitted maximal effect. Put shortly:
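Readout is firefly luciferase luminescence from a reporter integrated into the parasite genome, with lower signal taken as inhibited growth. Infected red cells (0.1% parasitemia, 2% hematocrit final) are cultured with compound for one 48 h cycle at 37 C.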

For assay [11], the target named is Thioredoxin reductase 1, cytoplasmic (Rattus norvegicus) (UniProt O89049). Nature of the assay: qHTS Assay for Substrates of Mammalian Selenoprotein Thioredoxin Reductase 1 (TrxR1) (AID 488772).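 Further: NADPH fluorescence in the first read after selenite addition and not the 8 min delta; series mostly up to about 57 µM; a drop in NADPH fluorescence below the no-compound background marks a TrxR1 substrate.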 Put shortly: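 Quantitative HTS in Tris-HCl buffer at pH 7.5 with EDTA and Tween-20, using rat TrxR1, 400 uM NADPH and 400 uM selenite (final). A fall in initial NADPH fluorescence relative to background marked substrate behaviour.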

The target is the same in assay [12]. Nature of the assay: qHTS Assay for Inhibitors of Mammalian Selenoprotein Thioredoxin Reductase 1 (TrxR1) (AID 488773). Further: nearly all actives have a fitted effect of over 40% in size. Further: potency means the concentration at half of the fitted maximal effect. The note with it: Potency: inhibition. In outline:
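Steps: enzyme (90 nM) plus NADPH (400 uM final), 5 min at ~22 deg C; compound added, 15 min; selenite (400 uM final) added; fluorescence followed for 8 min. Concentration-response curves derived from the normalized delta values.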

In assay [13] the target is Flap endonuclease 1 (Homo sapiens) (UniProt P39748). Description: qHTS Validation Assay for the Inhibitors of Human Flap endonuclease 1 (FEN1) (AID 488816). Put shortly: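 Readings taken at 0 and 15 min after starting the reaction with 50 nM (final) substrate supplied the signal. Compounds had first sat with 10 nM FEN1 reagent for 15 min at room temperature. Values come from Hill-equation concentration-response fits.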

Assay [14] addresses M-phase phosphoprotein 8 (Homo sapiens) (UniProt Q99549). Nature of the assay: qHTS Validation Assay for Inhibitors for MPP8 Chromodomain Interactions with Methylated Histone Tails (AID 488949). Further: nearly all actives have a fitted effect of over 55% in size. Further: potency means the concentration at half of the fitted maximal effect. In outline: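 Chemiluminescent proximity assay: histidine-tag capture via nickel acceptor beads, biotin peptide via streptavidin donor beads. Protein and peptide each at 50 nM, pH 7.4, with 30 min incubations at room temperature for complex formation, compound exposure and bead binding.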

Assay [15] concerns the target Tumor susceptibility gene 101 protein (Homo sapiens) (UniProt Q99816). Description: qHTS Validation Assay for Iinhibitors of HIV-1 Budding by Blocking the Interaction of PTAP/TSG101 (AID 485342; calls by dose curve). In outline: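 Compound wells held the Tsg101 binding domain (10 uM) and a FITC-conjugated PTAP peptide (50 nM) in buffer at pH 7.5 containing 0.15 M NaCl and 0.01% Tween 20; polarization was recorded after 20 min, r.t.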

For assay [16], the target named is RecQ-like DNA helicase BLM (Homo sapiens) (UniProt P54132). Description: qHTS Validation Assay for Inhibitors of Bloom's syndrome helicase (BLM) (AID 2364). Put shortly:
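Forked 20-bp duplex substrate (200 nM, TAMRA/BHQ-2) plus 2 mM ATP added after 15 min compound preincubation with 50 nM enzyme, pH 8.0, poly(dI-dC) 2.5 ug/ml. Strand separation followed by fluorescence (525/598 nm) over 2 h, normalized to enzyme-free and DMSO controls.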

Assay [17] in a line: qHTS Validation Assay to Find Inhibitors of Chronic Active B-Cell Receptor Signaling (AID 485345; active means well fitted curve in the direction sought with a large enough effect in the main read-out, with a control signal flat, not every such curve was filed as active). In outline:
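Read-out: ratio of filter-corrected green (IkappaBalpha fusion) to red (native) luciferase signal in doxycycline-induced TMD8 cells after 4 h at 37C. Titration spanned 46 uM–3 nM; Data were normalised to basal cells and 10 uM MG-132 wells.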

The nature of assay [18]: High Content Imaging Cell-Based qHTS for Inhibitors of the mTORC1 Signaling Pathway in MEF Cells (AID 2667). Further: potency means the concentration at half of the fitted maximal effect. In outline: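 Immunofluorescence for rpS6 phosphorylation in MEFs of Tsc2-/-, p53-/- background rescued with WT Tsc2. Compound exposure lasted 24 hrs. Inhibition was scored against rapamycin-treated control wells.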
For assay [19], the target named is Ubiquitin carboxyl-terminal hydrolase 2 (Homo sapiens) (UniProt O75604). Nature of the assay: qHTS Validation Assay for Inhibitors of Ubiquitin-specific Protease USP2a Using CHOP2 as the Reporter (AID 463106). Put shortly:
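10nM USP2 core + cpd, 30min RT; add 25nM Ub-CHOP2/25nM substrate; 60min RT; FI 485/531nm. Buffer Tris pH 8.0, CaCl2, BME, CHAPS. Norm. to NEM = 100% inhibition; time-zero read flags fluorescent artifacts.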

Results filed as inconclusive are left out. Activity calls are given as the source filed them. Unless noted, the call rests on the fitted dose curve; in most records, active means well fitted curve in the direction sought with a large enough effect; inconclusive means small, poorly fitted or top-dose-only effect, or another doubt; inactive means no such curve, though single readings can be large; an effect the other way counts as inactive or inconclusive.

Chain of ATP-dependent DNA helicase Q1 (Homo sapiens) (P46063 whole entry, looked up): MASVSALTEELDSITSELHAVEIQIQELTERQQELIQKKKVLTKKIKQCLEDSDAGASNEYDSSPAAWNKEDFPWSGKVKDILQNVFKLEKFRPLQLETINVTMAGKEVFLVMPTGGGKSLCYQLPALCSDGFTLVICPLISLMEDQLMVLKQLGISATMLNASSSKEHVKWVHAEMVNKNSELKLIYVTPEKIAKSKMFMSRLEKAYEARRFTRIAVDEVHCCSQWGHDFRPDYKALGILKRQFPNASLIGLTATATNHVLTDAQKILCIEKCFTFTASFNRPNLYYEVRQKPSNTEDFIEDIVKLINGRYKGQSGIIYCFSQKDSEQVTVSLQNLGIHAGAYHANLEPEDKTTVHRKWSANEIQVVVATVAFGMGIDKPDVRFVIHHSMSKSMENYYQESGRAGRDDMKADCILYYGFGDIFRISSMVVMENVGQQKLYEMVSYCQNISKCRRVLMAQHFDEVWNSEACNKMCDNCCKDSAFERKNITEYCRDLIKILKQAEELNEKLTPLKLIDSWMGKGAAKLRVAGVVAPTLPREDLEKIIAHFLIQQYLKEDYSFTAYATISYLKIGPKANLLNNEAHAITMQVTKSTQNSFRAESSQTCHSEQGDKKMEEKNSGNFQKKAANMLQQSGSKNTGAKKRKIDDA
Chain of M-phase phosphoprotein 8 (Homo sapiens) (Q99549 whole entry, looked up): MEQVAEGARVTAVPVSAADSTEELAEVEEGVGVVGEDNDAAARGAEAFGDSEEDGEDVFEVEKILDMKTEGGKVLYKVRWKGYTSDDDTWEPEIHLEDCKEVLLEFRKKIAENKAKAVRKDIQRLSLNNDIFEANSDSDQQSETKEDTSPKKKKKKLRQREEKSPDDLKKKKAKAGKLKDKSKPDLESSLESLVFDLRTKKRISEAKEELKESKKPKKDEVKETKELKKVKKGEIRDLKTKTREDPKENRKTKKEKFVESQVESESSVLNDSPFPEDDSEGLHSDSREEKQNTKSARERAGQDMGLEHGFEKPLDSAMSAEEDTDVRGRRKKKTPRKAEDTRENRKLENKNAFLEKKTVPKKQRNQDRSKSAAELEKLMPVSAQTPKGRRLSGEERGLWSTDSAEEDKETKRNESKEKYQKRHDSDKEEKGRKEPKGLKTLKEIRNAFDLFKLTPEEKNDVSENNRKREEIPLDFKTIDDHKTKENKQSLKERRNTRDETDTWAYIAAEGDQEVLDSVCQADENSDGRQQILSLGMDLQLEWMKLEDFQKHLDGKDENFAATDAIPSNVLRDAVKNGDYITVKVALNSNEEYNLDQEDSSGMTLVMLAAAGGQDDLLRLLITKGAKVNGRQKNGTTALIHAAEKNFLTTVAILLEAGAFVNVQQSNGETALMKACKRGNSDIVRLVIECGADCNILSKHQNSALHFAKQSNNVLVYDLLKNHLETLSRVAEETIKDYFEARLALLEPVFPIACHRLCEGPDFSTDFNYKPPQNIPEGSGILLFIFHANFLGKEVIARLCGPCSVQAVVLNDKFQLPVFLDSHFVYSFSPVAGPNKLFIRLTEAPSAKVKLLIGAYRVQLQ
Chain of Ubiquitin carboxyl-terminal hydrolase 2 (Homo sapiens) (O75604 whole entry, looked up): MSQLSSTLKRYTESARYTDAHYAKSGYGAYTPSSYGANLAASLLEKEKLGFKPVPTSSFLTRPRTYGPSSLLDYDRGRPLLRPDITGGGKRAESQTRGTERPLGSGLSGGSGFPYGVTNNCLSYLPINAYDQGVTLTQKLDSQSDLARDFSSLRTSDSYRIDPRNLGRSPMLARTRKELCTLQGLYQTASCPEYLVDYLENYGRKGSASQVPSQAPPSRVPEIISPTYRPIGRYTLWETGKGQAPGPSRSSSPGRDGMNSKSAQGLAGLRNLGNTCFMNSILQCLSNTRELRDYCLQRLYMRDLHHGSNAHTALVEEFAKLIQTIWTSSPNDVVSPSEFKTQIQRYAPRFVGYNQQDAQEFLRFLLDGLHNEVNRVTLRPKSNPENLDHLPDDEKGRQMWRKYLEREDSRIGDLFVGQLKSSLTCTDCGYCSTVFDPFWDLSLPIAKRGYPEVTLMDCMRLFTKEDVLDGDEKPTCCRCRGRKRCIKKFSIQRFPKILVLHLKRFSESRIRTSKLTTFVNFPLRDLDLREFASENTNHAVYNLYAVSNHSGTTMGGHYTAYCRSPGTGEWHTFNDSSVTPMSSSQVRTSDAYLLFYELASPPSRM
Chain of Beta-2 adrenergic receptor (Homo sapiens) (P07550 whole entry, looked up): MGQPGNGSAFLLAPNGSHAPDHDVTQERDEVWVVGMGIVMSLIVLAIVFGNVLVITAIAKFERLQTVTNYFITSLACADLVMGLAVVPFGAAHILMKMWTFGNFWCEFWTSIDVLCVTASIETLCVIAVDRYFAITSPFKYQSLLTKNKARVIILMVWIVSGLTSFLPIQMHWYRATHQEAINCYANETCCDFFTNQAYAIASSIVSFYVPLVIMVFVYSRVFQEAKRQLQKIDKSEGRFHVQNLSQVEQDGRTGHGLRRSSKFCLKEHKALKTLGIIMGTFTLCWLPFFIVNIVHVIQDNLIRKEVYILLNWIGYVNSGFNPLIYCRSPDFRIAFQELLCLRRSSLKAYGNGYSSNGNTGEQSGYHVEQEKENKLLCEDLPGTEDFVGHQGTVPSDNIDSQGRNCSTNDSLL
Chain of Tumor susceptibility gene 101 protein (Homo sapiens) (Q99816 whole entry, looked up, the tested form may be a part): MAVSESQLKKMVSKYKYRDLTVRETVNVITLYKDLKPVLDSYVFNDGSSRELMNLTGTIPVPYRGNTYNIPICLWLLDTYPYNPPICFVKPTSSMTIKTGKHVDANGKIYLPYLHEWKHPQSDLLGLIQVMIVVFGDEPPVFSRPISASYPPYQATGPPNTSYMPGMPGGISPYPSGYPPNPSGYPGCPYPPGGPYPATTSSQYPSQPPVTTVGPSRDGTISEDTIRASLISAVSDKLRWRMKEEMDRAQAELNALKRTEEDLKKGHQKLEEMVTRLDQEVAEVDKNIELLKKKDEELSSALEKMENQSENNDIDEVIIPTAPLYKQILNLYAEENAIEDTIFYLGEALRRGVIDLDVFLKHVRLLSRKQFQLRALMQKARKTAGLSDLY
Chain of Thioredoxin reductase 1, cytoplasmic (Rattus norvegicus) (O89049 whole entry, looked up): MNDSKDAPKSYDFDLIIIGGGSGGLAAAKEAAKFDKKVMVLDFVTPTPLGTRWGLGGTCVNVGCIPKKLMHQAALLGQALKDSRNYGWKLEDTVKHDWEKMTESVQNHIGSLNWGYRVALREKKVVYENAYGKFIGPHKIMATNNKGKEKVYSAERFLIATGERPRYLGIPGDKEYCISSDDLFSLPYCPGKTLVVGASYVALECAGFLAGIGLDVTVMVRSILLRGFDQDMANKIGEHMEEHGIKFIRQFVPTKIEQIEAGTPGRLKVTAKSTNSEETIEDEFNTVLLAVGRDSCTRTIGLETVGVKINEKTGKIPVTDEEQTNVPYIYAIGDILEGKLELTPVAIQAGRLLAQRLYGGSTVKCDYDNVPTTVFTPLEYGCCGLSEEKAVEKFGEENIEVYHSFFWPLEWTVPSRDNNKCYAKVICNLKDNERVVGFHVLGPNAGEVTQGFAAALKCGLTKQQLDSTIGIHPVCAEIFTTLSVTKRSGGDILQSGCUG
Chain of DNA polymerase III PolC-type (Bacillus subtilis (strain 168)) (P13267 whole entry, looked up): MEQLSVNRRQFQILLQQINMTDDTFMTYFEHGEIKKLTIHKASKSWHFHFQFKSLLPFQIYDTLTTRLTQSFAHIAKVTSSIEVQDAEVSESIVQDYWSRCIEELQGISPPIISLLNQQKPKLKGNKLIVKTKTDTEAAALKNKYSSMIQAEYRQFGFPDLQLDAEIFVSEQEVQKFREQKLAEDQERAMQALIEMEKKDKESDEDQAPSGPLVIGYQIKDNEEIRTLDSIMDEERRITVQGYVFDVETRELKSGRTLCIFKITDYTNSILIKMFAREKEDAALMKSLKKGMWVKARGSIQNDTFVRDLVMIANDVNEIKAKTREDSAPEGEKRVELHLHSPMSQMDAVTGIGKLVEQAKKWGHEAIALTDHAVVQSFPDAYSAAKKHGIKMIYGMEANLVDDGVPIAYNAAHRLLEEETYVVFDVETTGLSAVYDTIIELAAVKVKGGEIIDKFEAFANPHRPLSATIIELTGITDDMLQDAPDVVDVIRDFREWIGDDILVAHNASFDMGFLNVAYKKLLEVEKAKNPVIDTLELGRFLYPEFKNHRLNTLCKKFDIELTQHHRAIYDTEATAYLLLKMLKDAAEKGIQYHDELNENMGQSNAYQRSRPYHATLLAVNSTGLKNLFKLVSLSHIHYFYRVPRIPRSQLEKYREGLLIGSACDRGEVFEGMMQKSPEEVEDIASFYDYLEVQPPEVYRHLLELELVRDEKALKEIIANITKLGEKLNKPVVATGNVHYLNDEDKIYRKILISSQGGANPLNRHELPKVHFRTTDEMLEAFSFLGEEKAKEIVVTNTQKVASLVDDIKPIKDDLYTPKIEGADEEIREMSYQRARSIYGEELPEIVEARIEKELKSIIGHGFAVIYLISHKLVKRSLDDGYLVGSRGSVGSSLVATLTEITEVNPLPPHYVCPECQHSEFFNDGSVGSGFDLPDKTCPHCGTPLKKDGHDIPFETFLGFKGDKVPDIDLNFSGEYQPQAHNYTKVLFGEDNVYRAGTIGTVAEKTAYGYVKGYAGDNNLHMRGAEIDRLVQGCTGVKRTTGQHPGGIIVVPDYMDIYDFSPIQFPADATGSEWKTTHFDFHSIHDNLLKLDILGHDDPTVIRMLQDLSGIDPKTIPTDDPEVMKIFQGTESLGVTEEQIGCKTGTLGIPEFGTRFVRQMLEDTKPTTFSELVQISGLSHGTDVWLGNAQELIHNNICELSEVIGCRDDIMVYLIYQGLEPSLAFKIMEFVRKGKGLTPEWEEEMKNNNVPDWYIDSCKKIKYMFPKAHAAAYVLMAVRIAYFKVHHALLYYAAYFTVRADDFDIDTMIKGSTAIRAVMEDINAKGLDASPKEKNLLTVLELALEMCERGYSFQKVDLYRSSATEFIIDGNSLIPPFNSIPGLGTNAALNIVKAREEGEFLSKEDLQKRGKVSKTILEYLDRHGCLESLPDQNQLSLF

For the molecule `OCCN(CCO)c1nc(N2CCCCC2)c2nc(N(CCO)CCO)nc(N3CCCCC3)c2n1`, the Potency entry in [1], in assay [3], in assay [4], in assay [6], in assay [8] and in assay [12] was “inactive” in each case. The Potency entry in assay [13] and in [14] was “inactive” throughout. The molecule was classed as inactive in assay [2], in assay [7] and in assay [11]. Besides, the Potency in [5] was 12.6 µM (active); in assay [9] it was 10.4 µM (active); in [10] it was 9.28 µM (active).

For `COc1ccccc1OCCNCC(O)COc1cccc2[nH]c3ccccc3c12` (configuration not stated), the molecule was called inactive in [2], in [15] and in assay [11]. Besides, the Potency entry in [3], in [6], in assay [12], in assay [13] and in [14] was “inactive” each time.

With `CC1COc2c(N3CCN(C)CC3)c(F)cc3c(=O)c(C(=O)O)cn1c23` (configuration not stated), the Potency result in [1], in assay [16], in [3], in assay [4], in assay [5] and in assay [6] was “inactive” throughout. The Potency entry in assay [17], in [8], in assay [9], in assay [10], in assay [12] and in assay [14] was “inactive” each time. Also, the molecule was classed as inactive in assay [2], in assay [15], in [7] and in assay [11].

On to `COc1cc2nc(N(C)CCCNC(=O)C3CCCO3)nc(N)c2cc1OC` (configuration not stated), for which the result in assay [2], in [15], in [7] and in assay [11] was inactive. The Potency entry in assay [3], in assay [18], in assay [4], in assay [19], in assay [6] and in [17] was “inactive” in each case. The Potency result in [12], in [13] and in [14] was “inactive” in each case.

`Clc1ccccc1C(c1ccccc1)(c1ccccc1)n1ccnc1`: the Potency entry in assay [1], in assay [3], in assay [4], in [6], in assay [17] and in [12] was “inactive” each time. The Potency entry in assay [13] and in [14] was “inactive” in each case. The call in [2], in [15], in assay [7] and in assay [11] was inactive. Besides, the Potency is 1.17 µM (active) in [9] and 1.04 µM (active) in [10].

With `Clc1ccc2c(c1)C(N1CCNCC1)=Nc1ccccc1O2`, the Potency result in assay [1], in [16], in assay [3], in assay [5], in assay [6] and in [12] was “inactive” in each case. Besides, the Potency entry in assay [13] and in assay [14] was “inactive” each time. Moreover, the call in assay [15], in [7] and in assay [11] was inactive.

Take `Cc1cnc(C(=O)NCCc2ccc(S(=O)(=O)NC(=O)NC3CCCCC3)cc2)cn1`: the Potency result in assay [1], in assay [3], in assay [4], in [5], in assay [19] and in [6] was “inactive” in each case. Moreover, the Potency result in [17], in [8], in assay [9], in [10], in assay [12] and in assay [13] was “inactive” each time. The molecule was called inactive in assay [2], in [15], in assay [7] and in assay [11].

Turning to `Cc1cc(C(C)(C)C)cc(C)c1CC1=NCCN1`, the Potency result in assay [1], in assay [3], in assay [18], in assay [4], in assay [5] and in [19] was “inactive” in each case. Besides, the Potency result in assay [6], in assay [17], in [8], in assay [9], in assay [10] and in assay [13] was “inactive” each time. The molecule was classed as inactive in [2], in assay [15], in assay [7] and in assay [11].

As to `CC#C[C@]1(O)CC[C@H]2[C@@H]3CCC4=CC(=O)CCC4=C3[C@@H](c3ccc(N(C)C)cc3)C[C@@]21C`, the molecule was classed as inactive in assay [2], in assay [15], in [7] and in [11]. Moreover, the Potency result in assay [3], in [6], in assay [12] and in [13] was “inactive” throughout. The Potency was 11.7 µM (active) in assay [18] and 11.9 µM (active) in assay [14].

Regarding `NC(CO)C(=O)NNCc1ccc(O)c(O)c1O` (configuration not stated), the Potency result in assay [1], in assay [16], in [3], in [5], in [6] and in assay [17] was “inactive” throughout. Also, the Potency result in assay [9], in assay [10] and in assay [13] was “inactive” in each case. The molecule was called inactive in assay [2], in assay [15], in assay [7] and in assay [11]. For the same molecule, the Potency is 4.23 µM (active) in [12] and 31.6 µM (active) in [14].

`CN(C)CCCN1c2ccccc2CCc2ccc(Cl)cc21`: the Potency entry in assay [1], in [16], in [3], in assay [5], in [19] and in [6] was “inactive” throughout. In addition, the Potency entry in [12], in [13] and in assay [14] was “inactive” in each case. The result in [2], in assay [15], in assay [7] and in assay [11] was inactive. In addition, the Potency was 3.29 µM (active) in assay [9] and 1.31 µM (active) in [10].

As to `Clc1ccc2nsnc2c1NC1=NCCN1`, the outcome in assay [2], in [15], in [7] and in assay [11] was inactive. In addition, the Potency result in assay [3], in [4], in [19], in assay [6], in assay [17] and in assay [12] was “inactive” in each case. For the same molecule, the Potency entry in assay [13] and in [14] was “inactive” throughout.

Take `CN(C)C(=O)C(CCN1CCC(O)(c2ccc(Cl)cc2)CC1)(c1ccccc1)c1ccccc1`: the Potency entry in assay [1], in assay [6], in assay [8] and in assay [12] was “inactive” in each case. Moreover, the call in assay [15], in [7] and in assay [11] was inactive.
